Experimental data published in PubChem BioAssay AID686979 (National Center for Advancing Translational Sciences (NCATS), 2013).
Several values for one entry are separate records, joined by “and”; a condition that tells them apart may be missing. Equal entries are not always repeated. About 50,000 (12%) of roughly 420,000 compounds were called active. Roughly 26% stayed inconclusive and do not appear here. Calls come from the whole dose curve; as a rule, active = well fitted inhibition curve with a large enough effect; inconclusive = small, poorly fitted or top-dose-only effect; inactive = flat fitted curve, though single readings scatter. The list comes from a sample in which actives are over-represented; it also holds similar structures and randomly drawn compounds. Where a call stands in place of a potency, no number is given. A structure can be active in one record and inactive in another.

test: qHTS for Inhibitors of human tyrosyl-DNA phosphodiesterase 1 (TDP1): qHTS in cells in presence of CPT; settings: chicken DT40 Tdp1-/-;hTDP1 cells + 20 nM CPT, ATP luminescence, 48 h; series mostly up to 46.2 µM; note: nearly all actives have a fitted effect of over 55% in size
Method in brief: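 Chicken DT40 Tdp1-/- cells complemented with human TDP1, 400 cells/well, exposed to compounds plus 20 nM camptothecin for at least 48 h at 37 C; viability read as ATP content by CellTiter-Glo luminescence.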
Potency is the fitted concentration of half-maximal effect.

Row | SMILES | Potency | activity change, negative = growth inhibition
1 | O=C(O)c1cc(S(=O)(=O)NC2CCCc3ccccc32)ccc1O (centres undefined) | inactive | –
2 | O=C(Nc1cc(-c2nc3ncccc3o2)ccc1Cl)c1ccco1 | inactive | –
3 | CCCCC/C=C\CC1OC1CCCCCCCC(=O)O (centres undefined) | – | 0.0245% [at 0.628 µM] (inactive)
4 | COc1cc(OC)cc(-c2nnc(N(C)C(=O)c3ccncc3)s2)c1 | inactive | –
5 | COc1cncc(-c2cnc3sc(NCCc4ccccn4)nn23)c1 | 13 µM (active) | –
6 | COC(=O)C1=NNC2(c3ccc(C)cc3)C(=O)N(c3cccc(C)c3C)C(=O)C12 (centres undefined) | inactive | –
7 | CCCc1c2oc(C(=O)O)cc(=O)c2cc2c(=O)cc(C(=O)O)n(CC)c12 | inactive | –
8 | Cc1ccccc1-c1nc(CS(=O)(=O)CC(=O)NC(C)c2ccccc2)c(C)o1 (centres undefined) | 16.4 µM (active) | –
9 | CC(=O)c1nn(-c2ccccc2)c(=Nc2ccccc2)cc1C | inactive | –
10 | O=C(COc1ccc(NC(=O)c2ccccc2[N+](=O)[O-])cc1)c1ccc(F)cc1 | inactive | –
11 | Cc1sc(NC(=O)c2ccc3ncsc3c2)c(C(N)=O)c1C | inactive | –
12 | COCCN(C(=O)CC1CCCCC1)c1c(N)n(CC(C)C)c(=O)[nH]c1=O | inactive | –
13 | CCOC(CNC(=O)C1CCN(S(=O)(=O)c2ccc3nc4c(c(C(=O)O)c3c2)CC(C)CC4)CC1)OCC (centres undefined) | inactive | –
14 | O=C(NCc1cccnc1)c1cc(S(=O)(=O)N2CCOCC2)c(Cl)cc1Cl | inactive | –
15 | CCN(CCO)C(=S)Nc1cc(C(=O)OC)ccc1C(=O)OC | inactive | –
16 | Cc1cc(NCc2cccnc2)no1 | inactive | –
17 | Cn1cc(CCC(=O)NCc2ccc3c(c2)OCO3)c2ccccc21 | inactive | –
18 | COC(=O)[C@H](Cc1ccccc1)NC(=O)Nc1ccc(OC)cc1 | inactive | –
19 | CNC(=S)NNC(=O)c1oc2nc(-c3ccccc3)cc(-c3ccco3)c2c1N | inactive | –
20 | O=c1[nH]c2cccnc2n(CCNc2ncc(C(F)(F)F)cc2Cl)c1=O | inactive | –
21 | Cc1ccc(-c2cc(C(=O)NC3CCN(Cc4ccccc4)CC3)c3ccccc3n2)cc1 | 14.6 µM (active) | –
22 | C[C@H]1CN([C@@H](C)CO)C(=O)CCCn2cc(nn2)CO[C@@H]1CN(C)C(=O)Nc1ccccc1 | inactive | –
23 | COc1cc(OC)c(NC(=O)c2nc(-c3ccncc3)no2)cc1Cl | inactive | –
24 | Cc1ccc(CNC(=O)Cn2cnc(S(=O)(=O)N3CCCCC3)c2)o1 | inactive | –
25 | Cc1ccc(S(=O)(=O)N2CCOCC2)cc1C(=O)OC1CCCCC1=O (centres undefined) | inactive | –

Row | SMILES | Potency | activity change, negative = growth inhibition
26 | Cn1c(=O)n(Cc2ccco2)c(=N)c2c3c(sc21)CCCC3 | inactive | –
27 | Cn1sc(=O)c2cc(S(=O)(=O)NC3CC3)ccc21 | 2.91 µM (active) | –
28 | CCN(CC)C(=O)COc1coc(CN2CCN(Cc3ccccc3)CC2)cc1=O | inactive | –
29 | Cc1ccc(NC(=O)Cn2cccc2C2=NC(c3ccccc3)CO2)c(C)c1 (centres undefined) | inactive | –
30 | Cc1ccc(C)c(N2CCN(C(=O)CCc3c(C)nc4c(c3C)c(=O)n(C)c(=O)n4C)CC2)c1 | inactive | –
31 | Cc1nc2c(c(C)nn2-c2ccccc2)c(C)c1CCC(=O)NCCc1ccc(Cl)cc1 | inactive | –
32 | O=C(CSc1nnnn1-c1ccccc1)NCc1ccco1 | inactive | –
33 | COc1cc2c(cc1OC)CN(CC(=O)Nc1ccc(F)cc1)CC2 | inactive | –
34 | Cc1ccc(-c2nnn(CC(=O)N(Cc3ccco3)C(C(=O)NC(C)(C)C)c3ccncc3)n2)o1 (centres undefined) | inactive | –
35 | CCC(=O)/C(=C(/O)c1ccccc1)c1nc2ccccc2[nH]1 | inactive | –
36 | O=C(CCc1ccccc1)NNC(=O)COc1ccc(Cl)cc1 | inactive | –
37 | CC(=O)Nc1ccc(NC(=O)CSc2nnc(COc3ccccc3C)n2CC2CCCO2)cc1 (centres undefined) | inactive | –
38 | CCC(C)(C(=O)Nc1ccccc1C)N(C(=O)CNC(C)=O)c1ccc(C)cc1 (centres undefined) | inactive | –
39 | COC(CNC(=O)Cn1ncc2ccsc2c1=O)OC | inactive | –
40 | CN1C2CCC1CC(NC(=O)c1ccc([N+](=O)[O-])cc1)C2 (centres undefined) | inactive | –
41 | COc1ccc(NC(=O)CN(C)C(=O)c2cccc(S(=O)(=O)N3CCN(c4ccccc4)CC3)c2)cc1 | 18.4 µM (active) | –
42 | O=C(N/N=C/c1ccc2c(c1)OCO2)c1ccc(Cn2cc([N+](=O)[O-])cn2)o1 | inactive | –
43 | Cn1cc(CNC(=O)c2ccc(OC3CCN(Cc4ccccn4)CC3)cc2)cn1 | inactive | –
44 | CCNC(=S)N(CCN(CC)CC)Cc1cc2cc3c(cc2[nH]c1=O)OCO3 | inactive | –
45 | COc1ccc(C2NC(=S)NC3=C2CCc2ccccc23)cc1OC (centres undefined) | inactive | –
46 | C[C@@H](NC(=O)OC(C)(C)C)c1nnc(S(=O)(=O)Cc2ccccc2)o1 | 0.651 µM (active) | –
47 | O=C(CCN1C(=O)[C@H]2CC=CC[C@H]2C1=O)NCc1nc(-c2ccccc2)no1 | inactive | –
48 | O=C(O)CCC(=O)NCc1ccc(C(=O)O)cc1 | inactive | –
49 | COc1cccc(CNC(=O)C2CC(=O)N(C3CCCCCCC3)C2)c1 (centres undefined) | inactive | –
50 | C/C(=N\Nc1ccc(S(N)(=O)=O)cc1[N+](=O)[O-])c1cccs1 | inactive | –

Row | SMILES | Potency | activity change, negative = growth inhibition
51 | CC(C)(C)N(Cc1ccccc1)C(=O)c1ccncc1 | inactive | –
52 | CCc1ccc(CN(C)C(C)C(=O)Nc2ccc(S(=O)(=O)N3CCCC3)cc2)cc1 (centres undefined) | 18.4 µM (active) | –
53 | Cc1ccc(S(=O)(=O)N2CCN(c3ccccc3)CC2)cc1C | inactive | –
54 | O=C(CCn1c(=S)[nH]c2ccccc2c1=O)NCCCN1CCCC1=O | inactive | –
55 | CN(C)S(=O)(=O)c1ccc(C(=O)NCCN=C2NS(=O)(=O)c3ccccc32)cc1 | inactive | –
56 | O=C1NCC(Nc2ccccc2)C(=O)N1 (centres undefined) | inactive | –
57 | CCOc1ccc(N2C(=O)CSC2=NC#N)cc1 | inactive | –
58 | CC(=O)c1ccc(N2CCN(CC(O)c3ccccc3)CC2)cc1 (centres undefined) | inactive | –
59 | C/C(=N\NC(=O)CNc1cccc2ccccc12)c1ccc(Br)s1 | 11.6 µM (active) | –
60 | Cc1ccc(S(=O)(=O)NCC(=O)OCC(=O)N2CCc3ccccc32)cc1 | inactive | –
61 | O=C1CC2(CCN(C(=O)COc3ccc(F)cc3)CC2)Oc2ccccc21 | inactive | –
62 | O=C(Nc1ccc2c(c1)nc1n2CCCCC1)c1cc(S(=O)(=O)N2CCOCC2)ccc1Cl | 11.6 µM (active) | –
63 | CN(C(=O)CC1C(=O)NCCN1Cc1ccc(F)cc1Cl)C1CCCCC1 (centres undefined) | inactive | –
64 | CC(C)CC(=O)Nc1nnc(S(=O)(=O)N(C)c2ccc(Cl)cc2)s1 | inactive and 146 nM (active) | –
65 | CN(C)C(CNC(=O)c1cc2ccccc2o1)c1ccccc1 (centres undefined) | inactive | –
66 | CC1(C)Cc2c(cnn2-c2cccc(F)c2)C(NC(=O)c2cc[n+]([O-])cc2)C1 (centres undefined) | inactive | –
67 | CCN1CCN(c2ccc(/C=C/c3ccnc4ccccc34)cc2)CC1 | 11.2 µM (active) | –
68 | CCN(c1ccccc1)S(=O)(=O)c1cccc(C(=O)NCc2ccccc2CN2CCOCC2)c1 | 20.6 µM (active) | –
69 | CC(=O)c1ccc(N2CCN(C(=O)C3CCN(S(=O)(=O)c4ccc5c(c4)CC(C)N5C(=O)C4CC4)CC3)CC2)cc1 (centres undefined) | 11.6 µM (active) | –
70 | CC(=O)c1c(C)[nH]c(C(=O)Nc2cc(S(=O)(=O)N(C)C)ccc2C)c1C | inactive | –
71 | COc1ccc(CC(=O)OC(C)C(=O)Nc2ccc(S(N)(=O)=O)cc2)cc1 (centres undefined) | inactive | –
72 | CCN(CC(=O)Nc1ccccc1C(F)(F)F)C(=O)C1CCN(C(=O)Nc2ccccc2)CC1 | inactive | –
73 | CCCCn1c(N)c(N(CC(C)C)C(=O)c2ccc(Br)o2)c(=O)[nH]c1=O | inactive | –
74 | Cc1cc(OC(=O)c2ccc(OC(C)C)cc2)c([N+](=O)[O-])c(=O)[nH]1 | inactive | –
75 | CCN(C(=O)CSc1nc(N)cc(=O)[nH]1)C1CCS(=O)(=O)C1 (centres undefined) | inactive | –

Row | SMILES | Potency | activity change, negative = growth inhibition
76 | Cc1cc(=O)[nH]c(N/N=C/c2ccc3c(c2)OCCO3)n1 | inactive | –
77 | O=C(NCc1nnnn1-c1ccc(Cl)cc1)c1ccc2c(c1)OCO2 | inactive | –
78 | COc1ccc(NC(=O)C(Br)C(C)C)cc1 (centres undefined) | inactive | –
79 | COCCN(C(=S)Nc1ccccc1OC)C1CCN(C(C)C)CC1 | inactive | –
80 | Cc1ccsc1/C=N/n1c(=S)[nH]nc(C)c1=O | 16.4 µM (active) | –
81 | COc1ccccc1CCCNC(=O)C1CCC(=O)N(CCN2CCOCC2)C1 (centres undefined) | inactive | –
82 | CCOC(=O)c1ccc(-c2ccc(/C=C(\C#N)C(=O)Nc3ccc(OCC)cc3)o2)cc1 | inactive | –
83 | CCCc1nc2c(c(=O)c3ccccc3n2C)c(=O)n1C1CCCCCC1 | 18.4 µM (active) | –
84 | Cc1ccc(CN2COc3cc(C)c4c(oc(=O)c5ccccc54)c3C2)cc1 | inactive | –
85 | C/C(=N\NS(=O)(=O)c1cccc([N+](=O)[O-])c1)c1cc2ccccc2o1 | inactive | –
86 | CC(C)CCOc1ccc(C(=O)C[N+]2(C)CCOCC2)cc1 | 20.6 µM (active) | –
87 | O=C(COC(=O)c1cccc(Cl)c1Cl)NC1CCCCCC1 | inactive | –
88 | NC1=NC2(CCCCC2)N(c2ccc(F)cc2F)C(N)=N1 | inactive | –
89 | CC(C)Oc1c(Br)cc(Br)cc1/C=N/NC(N)=S | 16.4 µM (active) | –
90 | CCC1CN(CCNC(=O)c2cccc(C)n2)Cc2cc(OC)ccc2O1 (centres undefined) | – | 5.22% [at 9.04 µM] (inactive)
91 | COc1ccccc1N1CC(C(=O)Nc2ccc(S(=O)(=O)N3CCOCC3)cc2)CC1=O (centres undefined) | inactive | –
92 | COCC(=O)N(C)C[C@H]1Oc2cc(Br)ccc2S(=O)(=O)N([C@H](C)CO)C[C@H]1C | inactive | –
93 | CC(C)=CCc1ccc(O)c(=O)cc1C(C)C | 20.6 µM (active) | –
94 | Cc1c(C(C)CCCO)oc(=O)c2c1Oc1c(C)c(C(C)C[C@@H](C)O)oc(=O)c1C2 (some centres undefined) | inactive | –
95 | Cc1nc(SCC(=O)Nc2cc(C)on2)c2c(C)c(C)sc2n1 | inactive | –
96 | CC1CCC(CN2CCN=C2N(C)C)CC1 (centres undefined) | 8.2 µM (active) | –
97 | CCOc1ccc(-c2nc(C)sc2CC(=O)O)cc1 | inactive | –
98 | Cn1c(=O)c(Sc2ccc(Cl)cc2)c(O)c2ccccc21 | inactive | –
99 | Cc1cccc(C)c1NC(=O)N1CC=C(n2c(=O)[nH]c3ccccc32)CC1 | 14.6 µM (active) | –
